# Experimental data reported in PubChem BioAssay (NCATS).
# A number with no mark means an inactive call. Results filed as inconclusive are left out. Entries that show only a call come without a potency. Active and inactive are the calls of the source. Unless noted, calls come from the whole dose curve; as a rule, active = well fitted curve in the direction sought with a large enough effect; inconclusive = small, poorly fitted or top-dose-only effect, or another doubt; inactive = no such curve, though single readings can be large; an effect the other way counts as inactive or inconclusive.
# Experiments:
# [1] = qHTS for Inhibitors of Plasmodium falciparum (GB4) proliferation (AID 504315); note: nearly all actives have a fitted effect of over 50% in size; note: potency is the fitted concentration of half-maximal effect
# How it was run: (§1)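 Parasite growth measured as SYBR Green DNA fluorescence (ex 485, em 535 nm) after overnight lysis following 72 h culture at 37 °C, 0.3% parasitemia, 2.5% hematocrit. Values normalized against DMSO and 0.29 uM artemisinin controls, with plate-stack correction.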
# [2] = qHTS for Inhibitors of Plasmodium falciparum (7G8) proliferation (AID 504316); note: nearly all actives have a fitted effect of over 65% in size; note: potency is the fitted concentration of half-maximal effect; for activity change, negative = inhibition: series mostly up to about 6.7 µM
# How it was run: as §1
# [3] = qHTS for Inhibitors of Plasmodium falciparum (HB3) proliferation (AID 504318); note: nearly all actives have a fitted effect of over 60% in size; note: potency is the fitted concentration of half-maximal effect
# How it was run: as §1
# [4] = biological target: Atrial natriuretic peptide receptor 1 (Homo sapiens) (UniProt P16066); assay: Natriuretic polypeptide receptor (hNpr1) antagonism - Pilot CMLD screen (AID 1347052; calls by dose curve;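 note: HEK293 cells with hNpr1 stimulated by hNppA peptide at 0.1 nM; cGMP level read as GloSensor luciferase luminescence after agonist stimulation; series mostly up to about 9.2 µM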)
# Sequence of Atrial natriuretic peptide receptor 1 (Homo sapiens) (P16066 whole entry, looked up): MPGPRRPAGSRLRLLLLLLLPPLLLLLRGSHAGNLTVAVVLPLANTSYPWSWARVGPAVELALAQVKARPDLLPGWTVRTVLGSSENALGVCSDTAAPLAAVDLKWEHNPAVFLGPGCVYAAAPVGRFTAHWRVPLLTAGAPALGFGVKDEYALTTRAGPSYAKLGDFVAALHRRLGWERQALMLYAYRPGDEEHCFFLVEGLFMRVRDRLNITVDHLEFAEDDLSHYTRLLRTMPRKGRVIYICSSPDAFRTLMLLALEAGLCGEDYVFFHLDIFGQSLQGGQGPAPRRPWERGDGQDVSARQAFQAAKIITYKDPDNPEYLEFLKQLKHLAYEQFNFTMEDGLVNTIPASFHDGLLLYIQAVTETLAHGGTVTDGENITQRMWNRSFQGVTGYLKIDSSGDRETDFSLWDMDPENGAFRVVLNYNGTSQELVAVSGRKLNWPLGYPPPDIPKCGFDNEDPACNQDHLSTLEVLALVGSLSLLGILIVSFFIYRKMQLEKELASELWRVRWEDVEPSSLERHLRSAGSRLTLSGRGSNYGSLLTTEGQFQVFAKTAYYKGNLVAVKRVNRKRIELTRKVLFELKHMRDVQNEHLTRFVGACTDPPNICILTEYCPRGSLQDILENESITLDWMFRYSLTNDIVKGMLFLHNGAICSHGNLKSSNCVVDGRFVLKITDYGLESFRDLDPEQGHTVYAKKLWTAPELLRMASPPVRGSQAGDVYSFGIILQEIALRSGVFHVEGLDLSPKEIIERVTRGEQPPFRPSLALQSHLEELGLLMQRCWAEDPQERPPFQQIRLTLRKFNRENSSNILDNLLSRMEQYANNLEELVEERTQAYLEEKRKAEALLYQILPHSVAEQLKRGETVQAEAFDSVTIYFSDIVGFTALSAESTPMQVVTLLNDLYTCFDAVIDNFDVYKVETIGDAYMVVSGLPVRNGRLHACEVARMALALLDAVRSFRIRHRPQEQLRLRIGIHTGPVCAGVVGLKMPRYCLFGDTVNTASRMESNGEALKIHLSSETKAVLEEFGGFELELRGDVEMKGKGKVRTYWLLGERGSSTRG
# [5] = qHTS for Inhibitors of Plasmodium falciparum (CP250) proliferation (AID 504320)
# How it was run: as §1
# [6] = biological target: Cytochrome P450 2C9 (Homo sapiens) (UniProt P11712); assay: qHTS Assay for Inhibitors and Substrates of Cytochrome P450 2C9 (AID 883); note: potency is the fitted concentration of half-maximal effect; nearly all actives have a fitted effect of over 60% in size
# Sequence of Cytochrome P450 2C9 (Homo sapiens) (P11712 whole entry, looked up): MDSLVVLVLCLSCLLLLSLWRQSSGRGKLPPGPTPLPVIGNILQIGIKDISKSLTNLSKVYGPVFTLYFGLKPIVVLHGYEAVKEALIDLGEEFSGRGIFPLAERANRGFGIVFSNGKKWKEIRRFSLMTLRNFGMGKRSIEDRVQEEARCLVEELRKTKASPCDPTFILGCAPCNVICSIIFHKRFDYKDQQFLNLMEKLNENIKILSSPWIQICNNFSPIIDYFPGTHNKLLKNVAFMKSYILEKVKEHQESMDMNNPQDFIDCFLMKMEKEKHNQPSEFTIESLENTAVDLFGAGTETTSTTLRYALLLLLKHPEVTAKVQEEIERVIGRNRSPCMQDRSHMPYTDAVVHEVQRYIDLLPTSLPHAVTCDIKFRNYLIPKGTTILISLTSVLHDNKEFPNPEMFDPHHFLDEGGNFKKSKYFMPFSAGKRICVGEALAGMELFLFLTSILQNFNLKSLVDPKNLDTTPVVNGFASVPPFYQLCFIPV
# How it was run: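 CYP2C9 deoxyluciferin hydroxylation, 37C, 60 min with NADPH regeneration; 10nM enzyme, 100uM Luciferin-H (KM). Glo detection reagent stopped reaction; luminescence normalized to sulphaphenazole (57uM) full inhibition.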
# [7] = biological target: Cytochrome P450 3A4 (Homo sapiens) (UniProt P08684); assay: qHTS Assay for Activators of Cytochrome P450 3A4 (AID 885); note: nearly all actives have a fitted effect of over 65% in size
# Sequence of Cytochrome P450 3A4 (Homo sapiens) (P08684 whole entry, looked up): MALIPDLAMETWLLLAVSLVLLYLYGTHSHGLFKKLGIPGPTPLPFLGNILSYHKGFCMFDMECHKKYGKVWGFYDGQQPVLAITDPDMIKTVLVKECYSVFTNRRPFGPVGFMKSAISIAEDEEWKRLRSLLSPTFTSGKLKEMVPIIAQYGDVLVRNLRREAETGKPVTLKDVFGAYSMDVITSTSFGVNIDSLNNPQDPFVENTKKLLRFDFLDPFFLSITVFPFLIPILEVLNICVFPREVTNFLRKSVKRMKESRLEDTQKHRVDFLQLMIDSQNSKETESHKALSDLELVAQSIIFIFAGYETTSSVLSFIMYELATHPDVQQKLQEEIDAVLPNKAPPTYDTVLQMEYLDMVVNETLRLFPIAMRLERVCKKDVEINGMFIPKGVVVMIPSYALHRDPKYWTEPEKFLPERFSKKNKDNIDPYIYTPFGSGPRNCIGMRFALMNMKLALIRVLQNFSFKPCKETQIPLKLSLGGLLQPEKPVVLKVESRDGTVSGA
# How it was run: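 CYP3A4 activity: Luciferin-PPXE O-dealkylation, 25uM substrate, 200mM KPO4, RT throughout. Read-out is luciferase luminescence; higher values reflect activation.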
# [8] = qHTS for Inhibitors of Plasmodium falciparum (DD2) proliferation (AID 504314);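 note: parasite DNA measured by SYBR Green fluorescence after red cell lysis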
# How it was run: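 P. falciparum Dd2 is grown in erythrocytes with test compound for 72 h at 37C under 5% CO2. Growth is scored by SYBR Green I fluorescence after detergent lysis, relative to artemisinin (0.29 uM) and DMSO controls.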
# [9] = biological target: Cytochrome P450 2D6 (Homo sapiens) (UniProt P10635); assay: qHTS Assay for Inhibitors and Substrates of Cytochrome P450 2D6 (AID 891);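 note: luciferin methyl ether substrate demethylated by CYP2D6 with NADPH regeneration; nearly all actives have a fitted effect of over 60% in size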
# Sequence of Cytochrome P450 2D6 (Homo sapiens) (P10635 whole entry, looked up): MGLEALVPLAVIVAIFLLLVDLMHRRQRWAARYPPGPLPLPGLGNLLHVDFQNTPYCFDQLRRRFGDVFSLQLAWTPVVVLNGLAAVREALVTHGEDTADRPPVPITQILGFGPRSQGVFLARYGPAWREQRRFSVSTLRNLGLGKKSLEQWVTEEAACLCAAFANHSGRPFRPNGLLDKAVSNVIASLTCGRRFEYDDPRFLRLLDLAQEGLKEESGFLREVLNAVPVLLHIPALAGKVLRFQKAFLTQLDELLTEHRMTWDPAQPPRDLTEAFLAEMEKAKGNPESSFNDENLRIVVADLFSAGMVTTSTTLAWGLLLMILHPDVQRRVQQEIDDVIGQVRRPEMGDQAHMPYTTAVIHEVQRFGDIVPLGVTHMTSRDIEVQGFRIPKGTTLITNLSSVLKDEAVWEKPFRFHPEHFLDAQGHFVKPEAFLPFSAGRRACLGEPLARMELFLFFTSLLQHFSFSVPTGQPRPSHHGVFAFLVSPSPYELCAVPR
# How it was run: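 Luminescent read-out of luciferin formed by 5 nM human CYP2D6 demethylating 30 uM Luciferin-ME EGE (Km level) over 60 min at room temperature after NADPH regeneration addition. Data normalized to full inhibition by 1.43 uM quinidine.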
structure (smiles),measurement,setting,value
O=C1[C@@H]2[C@H]3[C@H](O)[C@H](O)CC(=NOC[C@@H](O)COCc4ccco4)[C@@H]3CC[C@H]2C(=O)N1C1CCCCC1,Potency,[1],inactive
same,Potency,[2],inactive
same,Potency,[3],inactive
same,Potency,[4],inactive
COCOc1ccc(Br)cc1C(=O)[C@@H]1O[C@@H]1c1cccc(OC)c1,Potency,[1],inactive
same,Potency,[4],inactive
CCc1cc2c(nc1CC)CCN(CCC(C)=NO[C@@H](C)CN1CCCc3nc(C)c(C)cc31)C2,Potency,[1],inactive
same,Potency,[4],inactive
O=C1C2=C(C(=O)c3ccccc31)[C@H]1O[C@](CCCCN3C(=O)c4ccccc4C3=O)(Cc3ccccc31)O2,Potency,[1],1.69 µM (active)
same,Potency,[2],1.69 µM (active)
same,Potency,[3],1.69 µM (active)
same,Potency,[4],inactive
N#CCCCSc1nnnn1-c1cc(C(F)(F)F)cc(C(F)(F)F)c1,Potency,[1],inactive
same,Potency,[2],inactive
same,Potency,[4],inactive
C#CCN1C(=O)CC[C@@]23C1=NC(C(=O)OC)=C(C(=O)OC)[C@@H]2N(C)c1ccccc13,Potency,[1],inactive
same,Potency,[2],inactive
same,Potency,[3],inactive
same,Potency,[5],inactive
same,Potency,[4],inactive
Cc1cc2c(nc1C)CCCCN2C[C@H](C)ON=C1[C@H]2CCn3c(=O)n(-c4ccccc4)c(=O)n3[C@@H]2[C@H](O)[C@@H]2O[C@H]12,Potency,[1],inactive
same,Potency,[4],inactive
C=CCCC1(C(=O)c2ccccc2)C(=O)C(CC=C(C)C)=C(OC)C(CC=C(C)C)(CCC=C(C)C)C1=O (configuration not stated),Potency,[1],1.69 µM (active)
same,Potency,[2],1.51 µM (active)
same,Potency,[3],1.69 µM (active)
same,Potency,[4],inactive
CCOC(=O)OC[C@H]1O[C@H](C#Cc2ccc(C(C)(C)C)cc2)C=C[C@H]1OC(=O)OCC,Potency,[1],1.69 µM (active)
same,Potency,[2],2.13 µM (active)
same,Potency,[4],inactive
CCN1C(=O)N[C@@H](c2ccccc2)[C@@H](C(=O)OC)[C@H]1C,Potency,[1],inactive
same,Potency,[2],inactive
same,Potency,[3],inactive
same,Potency,[5],inactive
same,Potency,[4],inactive
C=CCN1C(=O)[C@]2(OCCC=C[C@H]2C)c2ccccc21,Potency,[1],inactive
same,Potency,[2],inactive
same,Potency,[3],inactive
same,Potency,[4],inactive
CCCNC(=O)OC[C@H]1O[C@H](CCON=C(C)CCN2CCCc3nc(C)c(C)cc32)C=C[C@H]1Oc1ccc(OC)cc1,Potency,[1],1.9 µM (active)
same,Potency,[2],1.35 µM (active)
same,Potency,[3],1.69 µM (active)
same,Potency,[4],inactive
COC(=O)[C@@H]1CC[C@H](C)[C@@H](c2ccc(C)cc2)N1C(=O)c1ccc(C=NOC[C@@H](O)COCc2ccco2)cc1,Potency,[1],inactive
same,Potency,[4],inactive
C=CC[C@@H]1C=C[C@@H](Oc2ccc(OC)cc2)[C@H](CO)O1,Potency,[1],1.51 µM (active)
same,Potency,[4],inactive
C[C@@H]1CC[C@H]2C(=O)N3[C@@H](CC[C@@H](C)[C@@H]3c3ccc(Br)cc3)C(=O)N2[C@@H]1c1ccc(Br)cc1,Potency,[6],3.98 µM (active)
same,"activity change, positive = activation",[7],-42.7% [at 11.4 µM]
same,Potency,[8],inactive
same,Potency,[5],inactive
same,Potency,[4],inactive
CC1(OC(=O)CCc2ccccc2)C(=O)C=C2C=C(C3CC3)OC=C2C1=O (configuration not stated),Potency,[1],inactive
same,Potency,[2],inactive
same,Potency,[3],inactive
same,Potency,[4],inactive
O=S(=O)(CCc1ccccc1)c1nnnn1C1CCCCC1,Potency,[1],inactive
same,Potency,[4],inactive
COc1ccc(C=CC2=C[C@]3(C)C[C@]2(C)[C@H](c2ccc(OC)cc2)CC3=O)cc1,Potency,[1],1.69 µM (active)
same,Potency,[2],1.51 µM (active)
same,Potency,[3],1.51 µM (active)
same,Potency,[4],inactive
C=C(C)C1CC23C(=O)[C@]4(C(=O)c5ccccc5)C[C@@]5(C)CCC(CC2C1(C)C)(C4=O)[C@@]35OC (some centres not stated),Potency,[8],inactive
same,Potency,[5],inactive
same,Potency,[4],inactive
Cc1ccccc1Nc1oc(-c2ccccc2)nc1-c1ccccc1,Potency,[1],1.9 µM (active)
same,Potency,[2],1.69 µM (active)
same,Potency,[3],1.69 µM (active)
same,Potency,[4],inactive
COC(=O)c1ccc(CN2C(=O)[C@]3(OCCC=C[C@@H]3C)c3ccccc32)cc1,Potency,[1],inactive
same,Potency,[2],inactive
same,Potency,[3],inactive
same,Potency,[4],inactive
CC1=CC[C@@H](C)O[C@@]2(C1)C(=O)N(Cc1ccc(F)cc1)c1ccccc12,Potency,[1],inactive
same,Potency,[4],inactive
COC(=O)C1=C(C(=O)OC)[C@@H]2N(C)c3ccc(OC)cc3[C@@]23C[C@@H](C(=O)OC)N(C(=O)NC(C)(C)C)C3=N1,Potency,[1],1.9 µM (active)
same,Potency,[4],inactive
CC(C)=CCCC(C)=CCON=C1C[C@@H](O)[C@@H](O)[C@@H]2[C@H]3C(=O)N(Cc4ccccc4)C(=O)[C@@H]3CC[C@@H]12,Potency,[1],inactive
same,Potency,[4],inactive
Cn1c(-c2ccccc2)c(O)c(=O)c2ccccc21,"activity change, negative = inhibition",[9],4.63% [at 11.4 µM]
CNc1ccccc1C(=O)OCC(C)=O,"activity change, negative = inhibition",[9],9.06% [at 11.4 µM]
COc1cc2c(cc1OC)[C@@H]1O[C@](CCCCN3C(=O)c4ccccc4C3=O)(C2)Oc2c1c(=O)oc1ccccc21,Potency,[1],1.69 µM (active)
same,Potency,[3],2.39 µM (active)
same,Potency,[4],inactive
O=C1[C@H]2[C@@H]3[C@@H](O)[C@H](O)CC(=NOCc4ccccc4)[C@@H]3CC[C@H]2C(=O)N1Cc1ccc2c(c1)OCO2,Potency,[1],inactive
same,Potency,[3],inactive
same,Potency,[5],inactive
same,Potency,[4],inactive
COc1ccc([C@]23Cc4cc(OC)c(OC)cc4[C@H](O2)c2c(cc(C)oc2=O)O3)cc1,Potency,[1],inactive
same,Potency,[3],inactive
same,Potency,[5],inactive
same,Potency,[4],inactive
COC(=O)C1=C(C)N(Cc2ccccc2)C(=O)NC1c1cccc(C(F)(F)F)c1 (configuration not stated),Potency,[1],inactive
same,Potency,[3],inactive
same,Potency,[5],inactive
same,Potency,[4],inactive
C[C@@H]1C=CCC(=O)N2[C@H](CC(=O)N[C@@H]1c1ccccc1)C[C@@H](C)[C@@H]2c1ccccc1,Potency,[1],inactive
same,Potency,[3],inactive
same,Potency,[5],inactive
same,Potency,[4],inactive
CC(=O)C1=C(C)N(Cc2ccccc2)C(=O)NC1CCc1ccccc1 (configuration not stated),Potency,[1],inactive
same,Potency,[3],inactive
same,Potency,[5],inactive
same,Potency,[4],inactive
CC(=O)OC[C@H]1O[C@H](CC=NO[C@@H](C)CN2CCCc3nc(C)c(C)cc32)C=C[C@@H]1OC(C)=O,Potency,[1],inactive
same,Potency,[3],inactive
same,Potency,[5],inactive
same,Potency,[4],inactive
